Some test systems named below: NCI-H23 lung; NCI-H226 lung; NCI-H322M lung; HOP-62 NSCLC; NCI-H460 lung; HOP-92 NSCLC; NCI-H522 lung; A549/ATCC NSCLC; 786-0 renal; COLO 205 colon; DU-145 prostate; K-562 leukemia; MALME-3M melanoma; MDA-MB-231 breast; RXF 393 renal; SF-268 CNS; SF-295 CNS; SF-539 CNS; UACC-257 melanoma; M14 melanoma.
Experiment in all cases: NCI-60 one-dose screen, 48 h (100 = growth as untreated, 0 = no growth, -100 = all killed)
What all share (conditions): 10 µM unless noted

The panel holds about 83,000 compounds, 20% with a hit somewhere; the sample as a whole holds those more often.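 Cells were grown in 96-well plates and exposed to the test compound at a single concentration for 48 hours; results are reported as percent growth, with values below 10 considered active.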 Unmarked numbers belong to inactive results. Activity calls are given as the source filed them.

Take `C=CCn1c(SCC(=O)Nc2ccc(C(=O)/C=C/c3ccc(Cl)cc3)cc2)nnc1-c1ccccc1`: the growth with NCI-H23 lung was 95%; in the experiment with NCI-H226 lung it was 94.7%; in the experiment with NCI-H322M lung, 96.7%; in the experiment on HOP-62 NSCLC, 97%; in the experiment with NCI-H460 lung, 106%; in the experiment with HOP-92 NSCLC, 93.2%. Further, the growth in the experiment with NCI-H522 lung was 82.2%; with A549/ATCC NSCLC, 93.2%; with 786-0 renal, 81.8%; in the experiment with COLO 205 colon, 105%; in the experiment with DU-145 prostate, 93.7%; in the experiment on K-562 leukemia, 76.3%. For the same compound, the growth with MALME-3M melanoma is 98.7%; with MDA-MB-231 breast, 101%; in the experiment with RXF 393 renal it was 118%; with SF-268 CNS, 84.7%; in the experiment with SF-295 CNS, 94.9%; in the experiment on SF-539 CNS, 96.6%. Further, the growth in the experiment on UACC-257 melanoma is 111%; with M14 melanoma, 94.4%.
`CN1CC(c2ccccc2)C(C(=O)c2ccc(Br)cc2)C12C(=O)Nc1ccccc12` (stereo not given): the growth is 96.2% in the experiment with NCI-H23 lung; 90.5% with NCI-H226 lung; 103% with NCI-H322M lung; 94.8% in the experiment on HOP-62 NSCLC; 99.4% in the experiment on NCI-H460 lung; 86.3% with HOP-92 NSCLC. For the same compound, the growth with NCI-H522 lung was 83%; in the experiment with A549/ATCC NSCLC, 92.2%; with 786-0 renal, 97.8%; in the experiment with COLO 205 colon, 112%; in the experiment with DU-145 prostate, 104%; with K-562 leukemia, 75.3%. For the same compound, the growth with MALME-3M melanoma is 99.4%; in the experiment on MDA-MB-231 breast, 94.7%; in the experiment on RXF 393 renal it was 92.6%; in the experiment with SF-268 CNS it was 91.2%; in the experiment with SF-295 CNS it was 93.9%; in the experiment on SF-539 CNS it was 102%. Further, the growth in the experiment on UACC-257 melanoma was 103%; with M14 melanoma, 102%.
For `COC(=O)c1c(C)nc(C)c2c1C(=O)C(Br)=C(NCCN1CCOCC1)C2=O`, the growth was 89% with NCI-H23 lung; 107% with NCI-H226 lung; 96.2% with NCI-H322M lung; 133% with HOP-62 NSCLC; 88.6% in the experiment with NCI-H460 lung; 118% in the experiment on HOP-92 NSCLC. The growth in the experiment on NCI-H522 lung was 102%; in the experiment with A549/ATCC NSCLC it was 98.6%; in the experiment on 786-0 renal it was 101%; with COLO 205 colon, 56.5%; with DU-145 prostate it was 112%; in the experiment with K-562 leukemia, 97.4%. Besides, the growth is 37% in the experiment with MALME-3M melanoma; 112% with MDA-MB-231 breast; 106% with RXF 393 renal; 95.3% in the experiment on SF-268 CNS; 95.8% in the experiment on SF-295 CNS; 107% in the experiment on SF-539 CNS. The growth in the experiment with UACC-257 melanoma was 87.5%; in the experiment with M14 melanoma, 87.8%.
With `Cc1ccc2c(n1)C[C@H](C(C)(C)O)CC[C@H]2C`, the growth is 103% in the experiment with NCI-H23 lung; 100% in the experiment on NCI-H226 lung; 98.5% in the experiment on NCI-H322M lung; 101% with HOP-62 NSCLC; 108% in the experiment with NCI-H460 lung; 97.7% in the experiment on HOP-92 NSCLC. Further, the growth was 94.3% in the experiment on NCI-H522 lung; 94.4% in the experiment with A549/ATCC NSCLC; 97.9% in the experiment with 786-0 renal; 111% in the experiment with COLO 205 colon; 107% in the experiment with DU-145 prostate; 101% in the experiment with K-562 leukemia. Further, the growth in the experiment on MALME-3M melanoma was 94.4%; in the experiment with MDA-MB-231 breast it was 97.1%; with RXF 393 renal it was 114%; in the experiment with SF-268 CNS, 101%; in the experiment with SF-295 CNS it was 93.4%; with SF-539 CNS, 100%. Besides, the growth in the experiment with UACC-257 melanoma and in the experiment on M14 melanoma was 104% each time.
As to `COc1cc(/C=C/c2cc(/C=C/c3ccc(O)c(OC)c3)n(C(=O)Nc3ccc(C)cc3C)n2)ccc1O`, the growth in the experiment with NCI-H23 lung is -26.1% (active); in the experiment with NCI-H226 lung, -3.7% (active); with NCI-H322M lung it was 8.13% (active); with HOP-62 NSCLC, -35.7% (active); in the experiment with NCI-H460 lung it was 1.87% (active); in the experiment on HOP-92 NSCLC, -27% (active). Further, the growth with NCI-H522 lung is 6.31% (active); with A549/ATCC NSCLC it was -3.98% (active); in the experiment with 786-0 renal, -59.1% (active); in the experiment on COLO 205 colon it was -65.6% (active); in the experiment with DU-145 prostate, -26.6% (active); in the experiment with K-562 leukemia, -7.18% (active). Moreover, the growth with MALME-3M melanoma was -21.7% (active); with MDA-MB-231 breast, 10.2%; in the experiment on RXF 393 renal, -67.3% (active); in the experiment with SF-268 CNS, 3.8% (active); in the experiment with SF-295 CNS, -51% (active); with SF-539 CNS it was -19.6% (active). Also, the figures for the growth in the experiment with UACC-257 melanoma and with M14 melanoma were -21.4% (active) and -38.1% (active), respectively.
Consider `COC(=O)[C@@H](Cc1c[nH]c2ccccc12)NC(=O)[C@H](Cc1ccccc1)NCc1ccncc1`, for which the growth with NCI-H23 lung is 97.4%; in the experiment with NCI-H226 lung, 94.1%; with NCI-H322M lung, 92.8%; with HOP-62 NSCLC, 93.7%; with NCI-H460 lung, 104%; with HOP-92 NSCLC, 91.5%. The growth is 73.5% with NCI-H522 lung; 83.9% with A549/ATCC NSCLC; 104% in the experiment on 786-0 renal; 107% with COLO 205 colon; 108% in the experiment with DU-145 prostate; 102% in the experiment on K-562 leukemia. The growth in the experiment with MALME-3M melanoma is 86.5%; in the experiment with MDA-MB-231 breast, 93.2%; with RXF 393 renal, 103%; in the experiment on SF-268 CNS, 96.9%; in the experiment with SF-295 CNS it was 106%; with SF-539 CNS, 103%. Moreover, the growth with UACC-257 melanoma is 79.4%; in the experiment on M14 melanoma, 103%.
Regarding `CC(C)(C)CC(C)(C)Nc1c(-c2c(O)c3ccccc3oc2=O)nc2sccn12`, the growth was 97.9% with NCI-H23 lung; 88.9% in the experiment with NCI-H226 lung; 86.7% in the experiment on NCI-H322M lung; 85% with HOP-62 NSCLC; 111% in the experiment on NCI-H460 lung; 107% in the experiment on HOP-92 NSCLC. Moreover, the growth is 83% in the experiment on NCI-H522 lung; 90.8% in the experiment on A549/ATCC NSCLC; 109% in the experiment on 786-0 renal; 102% in the experiment with COLO 205 colon; 113% with DU-145 prostate; 101% in the experiment with K-562 leukemia. Besides, the growth is 94% in the experiment on MALME-3M melanoma; 93% with MDA-MB-231 breast; 103% in the experiment on RXF 393 renal; 105% in the experiment on SF-268 CNS; 98.8% with SF-295 CNS; 101% in the experiment on SF-539 CNS. Further, the growth with UACC-257 melanoma was 81.4%; in the experiment on M14 melanoma, 97.2%.
`Cn1cc(-c2nc(-c3c[nH]c4c(Cl)nccc34)cs2)c2ccccc21`: the growth with NCI-H23 lung is 98.6%; in the experiment on NCI-H226 lung it was 103%; with NCI-H322M lung it was 99.4%; with HOP-62 NSCLC it was 92.5%; in the experiment on NCI-H460 lung, 95.5%; in the experiment with HOP-92 NSCLC, 80.4%. Moreover, the growth with NCI-H522 lung is 85.5%; with A549/ATCC NSCLC it was 66.7%; in the experiment on 786-0 renal, 87.4%; in the experiment with COLO 205 colon it was 102%; in the experiment with DU-145 prostate, 92.6%; with K-562 leukemia, 89.3%. The growth in the experiment with MALME-3M melanoma was 113%; in the experiment on MDA-MB-231 breast, 98.9%; in the experiment on RXF 393 renal, 90.4%; in the experiment on SF-268 CNS, 98.5%; with SF-295 CNS, 103%; in the experiment with SF-539 CNS it was 90.5%. The growth is 71.8% in the experiment on UACC-257 melanoma and 97.2% in the experiment on M14 melanoma.

The values above are taken from PubChem BioAssay (NCI).
